# PubChem BioAssay (Tox21)
# Inconclusive results are not listed. Where a call stands in place of a potency, no number is given. Active and inactive are the calls of the source. Calls come from the whole dose curve; as a rule, active = well fitted cell-killing curve with a large enough effect in the repeat runs; inconclusive = weak or mixed curves; inactive = no such curve, though single readings can be large or run the other way.
# Test: qHTS assay to identify small molecule antagonists of the peroxisome proliferator-activated receptor delta (PPARd) signaling pathway - cell viability counter screen (AID 743213); note: nearly all actives have a fitted effect of over 50% in size
# Conditions: PPARd-bla HEK293H viability, CellTiter-Glo luminescence, 17 h; series mostly up to 62 µM
# From the text: U.S. Tox21 Program National Center for Advancing Translational Sciences [NCATS] NIH Chemical Genomics Center [NCGC] U.S. Environmental Protection Agency [EPA] National Institutes of Environmental Health Sciences [NIEHS] National Toxicology Program [NTP] U.S. Food and Drug Administration [FDA] Tox21 Assay Overview: The peroxisome proliferator-activated receptors (PPARs) are lipid-activated transcription factors of the nuclear receptor superfamily with three distinct subtypes namely PPAR alpha, PPAR delta (PPARd) and PPAR gamma. All these subtypes heterodimerizes with Retinoid X receptor (RXR) and have different physiological functions. […] To identify the compounds that inhibit PPAR-delta signaling, GeneBLAzer PPAR delta UAS-bla HEK293H cell line (Invitrogen, Carlsbad, CA, USA) containing a beta-lactamase reporter gene under the control of an Upstream Activator Sequence (UAS) was used to screen the Tox21 compound library. The cytotoxicity of the Tox21 compound library against the PPARd-bla cell line was tested in parallel by measuring the cell viability using CellTiter-Glo assay (Promega, Madison, WI) in the same wells.
# Tox21 Assay Protocol Summary: PPARd-bla cells were dispensed at 3000 cells/5uL/well in 1536-well black wall/clear bottom plates using a Multidrop Combi (Thermo Fisher Scientific, Waltham, MA) dispenser. After the assay plates were incubated at 37 C and 5% CO2 for 5 h, 23 nL of compounds dissolved in DMSO, positive controls or DMSO only was transferred to the assay plate by a Pintool station (Kalypsys, San Diego, CA), followed by addition of 1ul L165041 (300 nM, final concentration in the wells). The assay plates were incubated at 37 C for 17 h, and then 1 uL of LiveBLAzerTM B/G FRET substrate was added using a Bioraptr Flying Reagent Dispenser (FRD) workstation (Beckman Coulter, Indianapolis, IN, USA). The assay plates were incubated at room temperature for 2 h and fluorescence intensity was measured by an Envision plate reader (PerkinElmer, Shelton, CT). For cell viability readout that measures cytotoxicity, 3 ul/well of CellTiter-Glo reagent was added into the assay plates using a Bioraptr FRD. After 30 min incubation at room temperature, the luminescence intensity in the plates was measured using a ViewLux plate reader (PerkinElmer).
# Potency is the fitted concentration of half-maximal effect.
row,SMILES,Potency
1,CNC(=O)O/N=C(\C)C(C)S(C)(=O)=O (stereo not given),inactive
2,Fc1ccc(C(OCCN2CCN(CCCc3ccccc3)CC2)c2ccc(F)cc2)cc1,26.6 µM (active)
3,C[C@@H]1CC2=CC(=O)CC[C@@H]2[C@H]2CC[C@@]3(C)[C@@H](CC[C@]3(C)O)[C@@H]21,inactive
4,CCC(C)Br (stereo not given),inactive
5,O=C1C[C@@H]2OCC=C3CN4CC[C@]56c7ccccc7N1[C@H]5[C@H]2[C@H]3C[C@H]46,inactive
6,O=C(Nc1ccc(F)cc1F)c1cccnc1Oc1cccc(C(F)(F)F)c1,inactive
7,N#CCCl,inactive
8,CCCCN(CCCC)C(=S)S,inactive
9,c1ccc(Nc2ccc(Nc3ccccc3)cc2)cc1,inactive
10,CCN(CC)Cc1nccn1-c1ccc([N+](=O)[O-])cc1C(=O)c1ccccc1Cl,inactive
11,CCCCON=O,inactive
12,CC(=O)[O][Pb]([c]1ccccc1)([c]1ccccc1)[c]1ccccc1,1.23 µM (active)
13,COP(=S)(OC)Oc1ccc([N+](=O)[O-])c(C)c1,inactive
14,Cc1cnc2c(C(=O)O)c(Cl)ccc2c1,inactive
15,C#CCO,inactive
16,Cc1ccc2cc3c(ccc4ccccc43)c3c2c1CC3,inactive
17,CNC(C)(C)Cc1ccccc1,inactive
18,Cc1c([N+](=O)[O-])cc2c(c1[N+](=O)[O-])C(C)(C)CC2(C)C,inactive
19,O=[N+]([O-])c1ccccc1-c1ccccc1,inactive
20,CSC(C)(C)/C=N/O,inactive

row,SMILES,Potency
1,C1=CCC=C1,inactive
2,Oc1ccc(Cl)c(Cl)c1,inactive
3,O=C1C(Cl)=C(Cl)C(=O)C(Cl)=C1Cl,13.8 µM (active)
4,O.O.O.O.O.O.O=S(=O)([O-])[O-].[Ni+2],inactive
5,CSC1=N[C@@](C)(c2ccccc2)C(=O)N1Nc1ccccc1,inactive
6,CC1CN1 (stereo not given),inactive
7,CCOP(=O)(Sc1ccccc1)Sc1ccccc1,inactive
8,COP(=S)(NC(C)C)Oc1ccc(C)cc1[N+](=O)[O-] (stereo not given),inactive
9,Cc1ccc([N+](=O)[O-])[c]2c1[O][Hg]2,5.96 µM (active)
10,Nc1ccccc1-c1ccccc1,inactive
11,O=C(NC(=O)c1ccccc1Cl)Nc1ccc(OC(F)(F)F)cc1,inactive
12,CC[C@]1(O)CC[C@H]2[C@@H]3CCC4=CCCC[C@@H]4[C@H]3CC[C@@]21C,inactive
13,O=[N+]([O-])c1cc(C(F)(F)F)c(Cl)c([N+](=O)[O-])c1Nc1ncc(C(F)(F)F)cc1Cl,6.16 µM (active)
14,CC(=O)O.CC(=O)O.CC(=O)O.CC(=O)O.CC(=O)O.CC(=O)O.CC(=O)O.O.O.[Cr].[Cr].[Cr],inactive
15,CNC(=O)Oc1cc(C)cc(C(C)C)c1,inactive
16,[Cl-].[Cl-].[Sn+2],inactive
17,COc1ccc2c3c1O[C@H]1[C@H](O)CC[C@H]4[C@@H](C2)N(C)CC[C@@]341,inactive
18,COP(=O)(OC)O/C(=C\Cl)c1cc(Cl)c(Cl)cc1Cl,inactive
19,CN=C=O,inactive
20,CCOP(=S)(OCC)Oc1cc(C)nc(N(CC)CC)n1,inactive
